TCR-CD3 inh – blocks the human TCR-CD3 interaction; TAMRA-labeled TCR probe fluorescence, biochemical; inhibition, % at 9.4 µM; 0.37% of 360,000 active;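 further: recombinant mutant TCR 2C K166C tagged with TAMRA read by polarization; 0% = receptor in buffer alone and 100% = receptor with positive control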
Rin1 Abl inh – blocks binding of human Rin1 to Abl | P00519+Q13671 | TR-FRET Rin1/Abl binding, biochemical | inhibition, % at 7.35 µM | 0.4% of 360,000 active | AID 588664; in the data active means inhibition above about 5%, passing the limit was not always enough
UHRF1 MBD2 ctr – human UHRF1 methylated DNA binding inhibitors | Q96T88 | UHRF1 binding to methylated oligo, TR-FRET | inhibition, % at 4.4 µM | 0.75% of 370,000 active | AID 687016; in the data active means inhibition above about 21%;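 further: UHRF1 SRA domain binding a hemimethylated CpG hairpin DNA probe; 0% = median of test compound wells and 100% = reference inhibitor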
Target sequence (Q96T88 whole entry, looked up, the tested form may be a part): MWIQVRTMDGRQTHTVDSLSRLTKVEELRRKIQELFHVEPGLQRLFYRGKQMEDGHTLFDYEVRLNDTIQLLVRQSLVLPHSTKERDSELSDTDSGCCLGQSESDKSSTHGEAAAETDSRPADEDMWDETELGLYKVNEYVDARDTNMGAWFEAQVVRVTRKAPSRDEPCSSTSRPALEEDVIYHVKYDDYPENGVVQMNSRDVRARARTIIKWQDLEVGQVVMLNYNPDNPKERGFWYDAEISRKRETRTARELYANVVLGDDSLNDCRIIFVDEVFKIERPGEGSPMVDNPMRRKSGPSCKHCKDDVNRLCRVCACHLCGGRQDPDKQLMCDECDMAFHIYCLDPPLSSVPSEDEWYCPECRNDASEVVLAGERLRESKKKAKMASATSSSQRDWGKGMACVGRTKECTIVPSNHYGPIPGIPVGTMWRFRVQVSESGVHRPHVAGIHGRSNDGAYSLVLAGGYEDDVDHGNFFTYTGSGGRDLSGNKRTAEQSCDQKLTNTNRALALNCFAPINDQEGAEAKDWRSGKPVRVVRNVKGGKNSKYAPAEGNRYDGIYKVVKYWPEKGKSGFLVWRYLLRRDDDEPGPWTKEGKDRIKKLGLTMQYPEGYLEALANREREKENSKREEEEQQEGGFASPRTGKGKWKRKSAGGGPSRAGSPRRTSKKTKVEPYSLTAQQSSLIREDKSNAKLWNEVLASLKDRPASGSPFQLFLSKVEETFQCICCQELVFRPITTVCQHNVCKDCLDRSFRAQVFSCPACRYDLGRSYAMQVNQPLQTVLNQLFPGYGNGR
MBD2 DNA inh – MBD2-methylated oligo binding inhibition; Q9UBB5; inhibition, % at 4.4 µM; TR-FRET, MBD2 binding to methylated oligonucleotide; 0.31% of 370,000 active; in the data active means inhibition above about 13%
LEDGF integ inh – blocks HIV-1 LEDGF/p75-dependent DNA integration; inhibition, % at 3.7 µM; 0.64% of 370,000 active; TR-FRET IN-LEDGF/p75 DNA integration, Eu/Cy5;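 active means inhibition above the screen-wide mean plus 3 SD, cut at about 13% in these data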;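 further: signal is the Cy5 over europium emission ratio at 671 and 618 nm; 0% = plate median of compound wells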
BSA probe FL – interferes with TAMRA-BSA probe, flagging TCR-CD3 hits; shares compounds with TCR-CD3 inh; TAMRA-labeled BSA probe fluorescence counterscreen; inhibition, % at 9.4 µM; 10% of 1,200 active; AID 652035; in the data active means inhibition above about 23%;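 further: 0% = buffer low control and 100% = reference high control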
TCR-CD3 inh conf – TCR-CD3 interaction inhibition, confirmation. shares compounds with TCR-CD3 inh. TAMRA-labeled TCR probe fluorescence binding assay. inhibition, % at 9.4 µM. 48% of 1,200 active. AID 652036
* = called active by the depositor; . = not tested or not shown. Only some compounds are listed: those with a hit (about 2% of all), similar ones and a draw of the others. Unless noted, no stated cut-off is given here; in the data, active means inhibition above about 19%; inactive means the rest.

SMILES | TCR-CD3 inh | Rin1 Abl inh | UHRF1 MBD2 ctr | MBD2 DNA inh | LEDGF integ inh | BSA probe FL | TCR-CD3 inh conf
Nc1cc(=O)[nH]c(SCC(=O)NNC(=O)c2ccccc2)n1 | 22* | 1 | -2 | 1 | 3 | -1 | 5
CN1CCN(S(=O)(=O)c2ccc(NC(=O)Nc3cccc(Cl)c3)cc2)CC1 | 1 | -2 | 1 | 3 | -2 | . | .
O=C(CSc1nc2ccccc2n1CCc1ccccc1)c1ccc(O)c(O)c1 | 23* | 0 | 57* | 26* | 32* | -10 | 32*
O=C(NC(=S)NNC(=O)c1ccccc1O)c1ccco1 | 25* | -2 | 2 | 2 | 2 | -9 | 19
Cc1cc(SCc2ccccc2)nc(=O)[nH]1 | -5 | 5 | 1 | 2 | -2 | . | .
COC(=O)[C@]12C[C@H](CC(=O)NCc3cccc(C(F)(F)F)c3)C(=O)N(CCc3ccc(OC)c(OC)c3)C1=C[C@H](COCc1ccccc1)O[C@@H]2C | . | . | -2 | -4 | 0 | . | .
CC1=C(C(=O)OCc2ccccc2)C(c2ccccc2OS(=O)(=O)c2ccc(C)cc2)NC(=O)N1CCCC(=O)O (stereo not drawn) | -1 | . | 0 | 0 | 3 | . | .
Cc1cc2cc(CNC(=O)Nc3ccc(Cl)c(Cl)c3)ccc2n1C | 72* | -3 | -2 | 1 | 6 | 3 | 5
Oc1c(N=Nc2nn[nH]n2)ccc2ccccc12 | 37* | 1 | 1 | -12 | 14* | 146* | 104*
O=C(O)[C@@H]1[C@H]2C[C@H]3c4[nH]c5ccccc5c4CCN3C[C@@H]2CC[C@@H]1O | 46* | -1 | -1 | 2 | 8 | 8 | 5
CN(C)c1ccc(C(=O)N/N=C/c2cc(Br)cc(Br)c2O)cc1 | 33* | -5 | 2 | 0 | -3 | 0 | 43*
O=C(Nc1nc2ccccc2s1)c1cc(-c2ccco2)nc2ccccc12 | 4 | -5 | 0 | 4 | 5 | . | .
CNC(=S)N(CCc1cccc(C)c1)Cc1cc2cc(OC)c(OC)cc2[nH]c1=O | 3 | -3 | 0 | -1 | 1 | . | .
CC(=O)c1c(C)[nH]c(C(=O)OCc2nnc(-c3ccc([N+](=O)[O-])cc3)o2)c1C | 26* | 6 | 0 | -2 | 0 | 2 | 9
COc1cccc(CNC(=O)c2ccc(CS(=O)Cc3ccccc3Cl)o2)c1 (stereo not drawn) | -9 | -3 | 1 | 2 | 1 | . | .
O=C1c2ccccc2C(=O)c2c(O)c(O)cc(O)c21 | 25* | 1 | 5 | 0 | 1 | 44* | 34*
COC(=O)[C@]12C[C@H](CC(=O)N3CCCCC3)C(=O)N(CCC3=CCCCC3)C1=C[C@H](C1CCCC1)O[C@@H]2C | . | . | 5 | 9 | 0 | . | .
CCOc1ccc(CC(=O)NCc2ccc3c(c2)cc(C)n3C)cc1 | 31* | -12 | -1 | -3 | 4 | 1 | 3
Cc1cccc(N2C(=O)C3CCCN3C2=S)c1 (stereo not drawn) | 21* | -4 | 1 | -2 | -1 | 6 | 16
S=c1[nH]nc(-c2n[nH]c3c2CCC3)n1N=Cc1c[nH]c2ccccc12 | . | . | 3 | 0 | 5 | . | .
O=C(Nc1ccc(F)c(Cl)c1)c1ccc2sc([C@@H]3O[C@H](CO)[C@H](O)[C@H](O)[C@H]3O)nc2c1 | 5 | -3 | -3 | -7 | -1 | . | .
CN(C)/C=C1\C=C2C(=O)c3ccccc3N2C1=O | 39* | -142 | -38 | -13 | 2 | 113* | 74*
Cc1ccc(-c2cc(C(=O)NN=Cc3cccc4ccccc34)[nH]n2)cc1C | . | . | 2 | -8 | 4 | . | .
O=C1NC(=O)/C(=C/c2cccc3ccccc23)S1 | 7 | -1 | -3 | -2 | 6 | . | .
COc1ccc(CNC(=O)O[C@H]2CN(C(=O)OC(C)C)N(C(=O)OC(C)C)[C@@H]3CN(S(=O)(=O)c4ccc(C)cc4)C[C@]23O)cc1OC | -11 | -1 | -1 | 3 | 0 | . | .
SMILES | TCR-CD3 inh | Rin1 Abl inh | UHRF1 MBD2 ctr | MBD2 DNA inh | LEDGF integ inh | BSA probe FL | TCR-CD3 inh conf
COc1ccc(NC(=O)Nc2ccc3c(c2)OCO3)c(C)c1 | 7 | 0 | 0 | -3 | 4 | . | .
Cc1ccc(NC(=O)c2ccc(Cl)c(S(=O)(=O)N3CCCCC3)c2)nc1 | 3 | 0 | -3 | 0 | -2 | . | .
O=C(O)c1c[nH]c2c([N+](=O)[O-])cccc2c1=O | 24* | 0 | 1 | 1 | 1 | -5 | 23*
CCCCOc1cccc2c(=O)n(CC(=O)Nc3ccc4c(c3)OCCO4)ccc12 | -9 | 0 | -3 | -2 | 1 | . | .
Cc1ccc(C(=O)Nc2ccc(F)cc2)o1 | 1 | 0 | 0 | 0 | -2 | . | .
CC(C)c1ccc(NC(=O)C(c2ccccc2)N2CCOCC2)cc1 (stereo not drawn) | 24* | 3 | 2 | 10 | -4 | 11 | 8
Cc1ccc2oc(C(=O)Nc3ccc(S(=O)(=O)Nc4onc(C)c4C)cc3)c(C)c2c1 | 2 | -3 | 4 | 3 | 0 | . | .
CCOC(=O)C1=C(COc2ccccc2)NC(=O)NC1c1ccc(Cl)cc1 (stereo not drawn) | -4 | -1 | 3 | 4 | 2 | . | .
C/C(=N\NC(=O)c1ccc(-c2ccccc2)cc1)C1C(=O)c2ccccc2C1=O | 29* | 2 | 1 | -3 | -4 | -7 | 38*
CC(/C=N/n1c(-c2ccc(C)cc2)n[nH]c1=S)=C\c1ccco1 | 0 | -2 | -2 | -5 | 5 | . | .
CCN(CC)CCNC(=O)c1cc(Nc2ccc(OC)c(OC)c2)nc2ccccc12 | -7 | 4 | 1 | 3 | -8 | . | .
CCN(CC)S(=O)(=O)c1ccc(NC(=O)COC(=O)c2ccc(NC(=O)CC#N)cc2)cc1 | 20* | 4 | -1 | -1 | 6 | -3 | 0
COc1ccc(C(=O)N/N=C\c2ccc(OC)c(COc3ccccc3Br)c2)c(OC)c1 | 26* | 1 | 1 | 3 | -4 | 16 | 32*
COc1ccc(-c2nn(-c3ccccc3)cc2/C=N/NC(=O)c2cccc(S(=O)(=O)Nc3ccccc3Cl)c2)cc1 | 20* | -2 | -1 | 4 | 6 | 12 | 22*
O=C(NNC(=O)c1ccccc1O)c1cccc(Br)c1 | 35* | -3 | 1 | 0 | -7 | -2 | 22*
O=C(NC(=S)NNC(=O)c1ccccc1O)c1cccc([N+](=O)[O-])c1 | 29* | 2 | -2 | -3 | 1 | -12 | 13
O=S(=O)(c1ccc(F)cc1)N1CN(Cc2ccco2)c2nc3ccccc3nc21 | 46* | 0 | -6 | -2 | 3 | 9 | 9
O=C(O)CC(C(=O)O)N1C(=O)/C(=C/c2ccc(-c3nc4ccccc4s3)o2)SC1=S (stereo not drawn) | 22* | 3 | 79* | 34* | 53* | -15 | 26*
Cc1ccc(-c2cc(C(=O)Nc3ccc(S(=O)(=O)Nc4onc(C)c4C)cc3)[nH]n2)c(O)c1 | 32* | 0 | -2 | -6 | 3 | -13 | 20*
